Measurements taken from PubChem BioAssay (NCATS).
Inconclusive results are not listed. Active and inactive are the calls of the source. Calls follow the shape of the dose curve; as a rule, active = well fitted curve in the direction sought with a large enough effect; inconclusive = small, poorly fitted or top-dose-only effect, or another doubt; inactive = no such curve, though single readings can be large; an effect the other way counts as inactive or inconclusive.

Columns and labels:
[1] = Cell Viability - LYMP1-002 - Assay at 16 hr (AID 948); conditions: LYMP1-002 lymphoblastoid cell viability; series mostly up to 92.2 µM
Procedure, shortened: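 Human lymphoblastoid cells (LYMP1-002), 2500/well, were preincubated 5 hr at 37 C, then exposed to compounds for 16 hr at 37 C in complete medium. Cellular ATP was read by CellTiter-Glo luminescence after 30 min at room temperature; AC50 from Hill fits.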

[2] = MultiTox-Fluor Cytotoxicity Assay - LYMP1-002 - Live Cells (AID 955); conditions: LYMP1-002 lymphoblastoid live-cell protease fluorescence viability; series mostly up to 46.1 µM
Procedure, shortened: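 Human lymphoblastoid LYMP1-002 cells, 2500/well, treated 16 h at 37 C in complete medium. Live-cell protease activity via GF-AFC fluorescence (Ex/Em 405/510) after 60 min reagent incubation; AC50 from Hill fits.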

[3] = MultiTox-Fluor Cytotoxicity Assay - LYMP1-003 - Dead Cells (AID 961); conditions: LYMP1-003 lymphoblastoid cells, dead-cell protease fluorescence; series mostly up to 92.2 µM; also: nearly all actives have a fitted effect of over 70% in size
Procedure, shortened: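 LYMP1-003 human lymphoblastoid cells (2500/well) exposed to compound 16 h at 37 C in complete medium; dead-cell protease read with bis-AAF-R110 fluorescence (Ex/Em 485/520) after 60 min at room temperature. Normalized to DMSO and 15 uM tetraoctylammonium bromide; AC50 from Hill fit.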

[4] = MultiTox-Fluor Cytotoxicity Assay - LYMP1-003 - Live Cells (AID 962); conditions: LYMP1-003 lymphoblastoid cells, MultiTox-Fluor live-cell protease fluorescence; series mostly up to 92.2 µM;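 also: cytotoxic hits lower the live-cell protease signal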
Procedure, shortened: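 LYMP1-003 lymphoblastoid cells, 2500/well in complete medium, treated 16 h at 37 C; live-cell protease cleavage of GF-AFC read by fluorescence (Ex/Em 405/510) after 60 min reagent; AC50 from Hill fits of concentration-response.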

[5] = Cell Viability - LYMP1-003 - Assay at 24 hr (AID 963); conditions: LYMP1-003 lymphoblastoid cell viability; series mostly up to 92.2 µM
Procedure, shortened: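 Human lymphoblastoid LYMP1-003 cells, 2500/well, treated 24 h at 37 C in complete medium. Viability read as intracellular ATP by CellTiter-Glo luminescence after 30 min at room temperature; AC50 from Hill-equation fits of qHTS concentration-response.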

[6] = Cell Viability - LYMP2-013 (AID 970); conditions: LYMP2-013 lymphoblastoid cells viability; series mostly up to 92.2 µM; also: nearly all actives have a fitted effect of over 55% in size
Procedure, shortened: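 Human lymphoblastoid LYMP2-013 cells, 2500/well, treated 24 h at 37 C in complete medium; viability as intracellular ATP by CellTiter-Glo luminescence after 30 min. AC50 from Hill fits of qHTS concentration-response.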

[7] = Cell Viability - LYMP2-015 (AID 971); conditions: LYMP2-015 lymphoblastoid cell viability; series mostly up to 92.2 µM; also: nearly all actives have a fitted effect of over 55% in size
Procedure, shortened: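 LYMP2-015 human lymphoblastoid cells (2500/well) in complete medium, compound-treated 24 h at 37 C; viability read as cellular ATP by CellTiter-Glo luminescence after 30 min at room temperature. AC50 from Hill-equation fits of qHTS concentration-response data.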

[8] = Cell Viability - LYMP2-019 (AID 973); conditions: LYMP2-019 lymphoblastoid cell line viability; series mostly up to 92.2 µM; also: nearly all actives have a fitted effect of over 55% in size
Procedure, shortened: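 Human lymphoblastoid LYMP2-019 cells (2500/well) preincubated 5 h at 37 C, then treated 24 h at 37 C in complete medium. Viability by CellTiter-Glo ATP luminescence after 30 min at room temperature; AC50 from Hill fits.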

[9] = Cell Viability - LYMP2-023 (AID 975); conditions: LYMP2-023 lymphoblastoid cell viability; series mostly up to 92.2 µM;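 also: cellular ATP measured by luciferase luminescence as viability proxy; nearly all actives have a fitted effect of over 55% in size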
Procedure, shortened: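 LYMP2-023 human lymphoblastoid cells, 2500/well, preincubated 5 hr at 37 C, then compound-treated 24 hr at 37 C in complete medium. CellTiter-Glo luminescence (ATP) after 30 min at room temperature; AC50 from Hill-equation fits; tetraoctylammonium bromide positive control.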

[10] = Cell Viability - LYMP2-025 (AID 976); conditions: LYMP2-025 lymphoblastoid cell viability; series mostly up to 92.2 µM
Procedure, shortened: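 Human lymphoblastoid LYMP2-025 cells, 2500/well, exposed 24 h at 37 C in complete medium in 1536-well qHTS. Viability as cellular ATP by CellTiter-Glo luminescence; AC50 from Hill fits of concentration-response data.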

[11] = Cell Viability - LYMP2-002 (AID 977); conditions: LYMP2-002 lymphoblastoid cell viability, qHTS; series mostly up to 92.2 µM;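 also: compound exposure lasted 24 h at 37 °C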
Procedure, shortened: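 Cytotoxicity is scored as concentration-dependent loss of cellular ATP in a human lymphoblastoid line after 24 hr compound treatment at 37 C. AC50 is obtained by modelling concentration-response data with the Hill equation.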

[12] = Cell Viability - LYMP2-006 (AID 978); conditions: LYMP2-006 lymphoblastoid cell viability, qHTS; series mostly up to 92.2 µM; also: nearly all actives have a fitted effect of over 60% in size
Procedure, shortened: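 Human lymphoblastoid cells, 2500 per well, were preincubated 5 hr at 37 C, then exposed to compounds for 24 hr at 37 C in complete medium. Viability was read as intracellular ATP by CellTiter-Glo luminescence; AC50 from Hill-equation fits of qHTS concentration-response data.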

[13] = Cell Viability - LYMP2-010 (AID 981); conditions: LYMP2-010 lymphoblastoid cell viability, qHTS; series mostly up to 92.2 µM; also: nearly all actives have a fitted effect of over 55% in size
Procedure, shortened: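 Human lymphoblastoid LYMP2-010 cells (2500/well) treated 24 h at 37 C in complete medium; viability read as intracellular ATP by CellTiter-Glo luminescence. AC50 from Hill fits of concentration-response data; tetraoctylammonium bromide positive control.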

[14] = Cell Viability - LYMP2-012 (AID 982); conditions: LYMP2-012 lymphoblastoid cell viability qHTS; series mostly up to 92.2 µM
[15] = Cell Viability - LYMP2-014 (AID 983); conditions: LYMP2-014 lymphoblastoid cells, viability qHTS; series mostly up to 92.2 µM; also: nearly all actives have a fitted effect of over 50% in size
Procedure, shortened: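 LYMP2-014 human lymphoblastoid cells, 2500/well, treated 24 h at 37 C in complete medium; viability by CellTiter-Glo ATP luminescence after 30 min at room temperature. AC50 from Hill fits of qHTS concentration-response; tetraoctylammonium bromide positive control.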

[16] = Cell Viability - LYMP2-016 (AID 984); conditions: LYMP2-016 lymphoblastoid cell viability, qHTS; series mostly up to 92.2 µM; also: nearly all actives have a fitted effect of over 55% in size
Procedure, shortened: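 Human lymphoblastoid cells (LYMP2-016), 2500/well in complete medium, preincubated 5 hr at 37 C, then compound-treated 24 hr at 37 C. Intracellular ATP read by CellTiter-Glo luminescence after 30 min at room temperature; AC50 from Hill-equation concentration-response fits.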

[17] = Cell Viability - LYMP2-018 (AID 985); conditions: LYMP2-018 lymphoblastoid cells, viability (qHTS); series mostly up to 92.2 µM;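 also: compound exposure lasted 24 hr at 37 °C; nearly all actives have a fitted effect of over 50% in size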
Procedure, shortened: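 Human lymphoblastoid LYMP2-018 cells, 2500/well, settled 5 hr at 37 C then exposed to compound 24 hr at 37 C; intracellular ATP measured by CellTiter-Glo luminescence. AC50 from Hill-equation concentration-response fits.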

[18] = Cell Viability - LYMP2-024 (AID 988); conditions: LYMP2-024 lymphoblastoid cell viability; series mostly up to 92.2 µM; also: nearly all actives have a fitted effect of over 60% in size
Procedure, shortened: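 Human lymphoblastoid LYMP2-024 cells (2500/well) rested 5 hr, then treated with compound for 24 hr at 37 C in complete medium. Viability was measured as intracellular ATP by CellTiter-Glo luminescence. AC50 values came from Hill-equation fits.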

[19] = Cell Viability - LYMP2-026 (AID 989); conditions: LYMP2-026 lymphoblastoid cell viability, qHTS; series mostly up to 92.2 µM; also: nearly all actives have a fitted effect of over 50% in size
Procedure, shortened: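 Human lymphoblastoid LYMP2-026 cells, 2500/well, exposed to compound 24 h at 37 C in complete medium. Viability as intracellular ATP by CellTiter-Glo luminescence; AC50 from Hill fits of qHTS concentration-response.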

[20] = Cell Viability - LYMP1-002 - Assay at 24 hr (AID 993); conditions: LYMP1-002 lymphoblastoid cells viability; series mostly up to 92.2 µM
Procedure, shortened: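 Human lymphoblastoid LYMP1-002 cells (2500/well) treated 24 h at 37 °C; viability as intracellular ATP by CellTiter-Glo luminescence. Tetraoctylammonium bromide as positive control; AC50 from Hill-equation fits of qHTS concentration-response.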

Measured: Potency

CC(C)(c1ccc(OCC2CO2)cc1)c1ccc(OCC2CO2)cc1 (stereo not given)
inactive: all assays above
